Bioassay records deposited in PubChem BioAssay by National Center for Advancing Translational Sciences (NCATS).
Pf Dd2 growth = inhibitors of Plasmodium falciparum Dd2 growth; P. falciparum Dd2 growth, SYBR Green, 72 h; Potency, µM (top dose mostly 28.9 µM), inactives show at the top dose activity, negative = inhibition, actives largely listed as inhibitors; 120,000 tested, 4.3% active; active means well fitted inhibition curve with a large enough effect;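 further: plate controls were DMSO vehicle for no effect and reference drug for full effect; nearly all actives have a fitted effect of over 65% in size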
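Infected erythrocytes (Dd2, 0.3% parasitemia, 2.5% hematocrit final) are added to compound in RPMI-1640/Albumax II medium, grown 72 h at 37C in low oxygen, then lysed with saponin/Triton-X containing SYBR Green and read by fluorescence.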
An asterisk follows results filed as active; i = inactive; [ ] = remark or other dose. The sample as a whole holds a higher share of hits than the screen did. Potency means the concentration at half of the fitted maximal effect.

SMILES | Pf Dd2 growth
O=C1NCCCCCCN(Cc2ccncc2)[C@@H]2CN(C(=O)c3ccsc3)CC[C@@H]12 | -15%
CCc1ccccc1CN1CCC2(CC1)Cc1ccccc1CNC2=O | -9%
O=C1CCN(S(=O)(=O)c2ccccc2)CCCN(C(=O)C2CC2)CCN1 | 30%
O=C(CCc1nnn2c1CN(C(=O)Nc1cccc(F)c1)CC2)NC1CC1 | i
COc1ccc(CN2CC[C@H]3COC(=O)N3c3cc(F)ccc3C2)cc1 | i
Cc1csc(NC(=O)c2nc3c(o2)CCN(CC2CCCC2)CC3)n1 | i
CCS(=O)(=O)c1ncc(N(Cc2ccco2)Cc2sccc2C)c(C(=O)Nc2cc(C)ccc2C)n1 | 5.6µM*
COCCCNC(=O)c1cc2c(-c3cccc(OC)c3)nn(C)c2s1 | i
O=C(C1CC(=O)N(C2CCCCC2)C1)N1CCC2(CC1)NCCc1c2[nH]c2ccccc12 (stereo unspecified) | i
O=C(O)c1cccc(-c2cccc(C(F)(F)F)c2)c1 | 5%[44.1 µM]
CC(C)CNc1ccc2c(n1)C(C)(C(=O)Nc1ccncc1)CN(Cc1ccccc1)C2 (stereo unspecified) | 2.2µM*
Cn1ccnc1C(=O)N1CCCN(S(C)(=O)=O)C(c2ccccc2)CC(=O)NCC1 (stereo unspecified) | i
COc1ccccc1-c1ccnc(N[C@H]2CO[C@H]3[C@@H]2OC[C@@H]3NS(=O)(=O)c2cccs2)n1 | -16%
O=C(Cn1cccc1-c1nc(-c2ccccc2)no1)NCc1ccc(F)cc1Cl | i
O=C(c1cc(-c2ccccc2F)n[nH]1)N1CCC2(CCCN(Cc3ccccc3F)C2)C1 (stereo unspecified) | 8.9µM*
O=C(COc1ccccc1)N(Cc1cccnc1)c1nc2c(F)cc(F)cc2s1 | -8%
CCCN(CCC)CC(O)Cn1cc(/C=C/C(=O)c2ccc(Br)cc2)c2ccccc21 (stereo unspecified) | 3.2µM*
CCNC(=O)c1cccnc1OC1CCN(C(=O)c2cccc(Cl)c2)C1 (stereo unspecified) | 17%
Cc1ccc(CN2C(=O)C(O)(c3c(C)[nH]c4ccccc34)c3ccccc32)cc1 (stereo unspecified) | -14%
C=CCC1(CO)CCCN(C(=O)CCCOc2ccccc2)C1 (stereo unspecified) | -27%
COC(=O)[C@@H]1Cc2nc[nH]c2CN1Cc1ccc(C(=O)O)cc1 | 36%[44.1 µM]
CN(C)C(=O)C1CN(C(=O)Cc2ccccc2Cl)CC12CCOCC2 (stereo unspecified) | i
CN(CCc1ccccn1)C[C@H]1CN2CC[C@H]1C[C@@H]2CNC(=O)c1ccc2c(c1)OCO2 | -3%
COc1cccc([S+](=O)([O-])N2CCC3(C2)C(=NC2CCCCC2)NC(=O)N3c2cc(F)cc(F)c2)c1 (stereo unspecified) | -28%
COC(=O)c1cccc(NC(=S)N[C@@H]2C=C[C@@H](c3c(C)nn(-c4ccc(F)cc4)c3C)C2)c1 | -20%
SMILES | Pf Dd2 growth
Cc1ccc(NC(=O)Cn2c(N3CCN(c4ccccc4)CC3)nc(C)cc2=O)c(Cl)c1 | 0%
CCOC(=O)c1cc(-c2ccccc2)n(CCCC(=O)Nc2ccc(C)cc2Cl)c1C | i
CN(C)C(=O)N1CCN(C(=O)c2noc3c2CCCC3)[C@H]2CS(=O)(=O)C[C@H]21 | i
COC(=O)[C@@H]1Cc2c([nH]c3ccccc23)[C@H]2C[C@@H](NCc3cccnc3)C[C@@H](c3ccc(F)c(F)c3)N21 | -12%
CN1c2cccnc2CN(C(=O)Nc2ccc(Cl)cc2)CC[C@H]1CO | -21%[44.1 µM]
CNC(=O)c1ccc2cncn2c1 | -2%[44.1 µM]
Cc1cc(C(=O)N[C@@H]2CCC[C@@H](C(=O)NC3CC3)CC(=O)N(C)C2)nn1C | 21%[44.1 µM]
COc1ccc(-c2noc(CC3CCN(C(=O)CCc4ccccc4)CC3)n2)cc1 | 11µM*
COc1ccc(NC(=O)c2cc3c(C)nn(-c4ccccc4)c3s2)c(OC)c1 | i
CCNC(=O)N1Cc2[nH]cnc2C[C@H]1C(=O)NCc1ccccc1 | -13%[44.1 µM]
O=C(Nc1ccc(C2(C(=O)O)CCC2)cc1)C1CC1 | 0%
CCOc1cc(=O)n2c(c1C(=O)Nc1cc(OC)ccc1OC)CCCC2 | 12%
CCc1ccc(C(=O)c2cn(CC(=O)Nc3cc(OC)ccc3OC)c3ccc(C)cc3c2=O)cc1 | 10µM*
CCOc1cc(-c2nnc(SCC(=O)NCc3ccccc3)nc2-c2ccc(OC)c(OCC)c2)ccc1OC | 8.9µM*
CCc1ccc(NC(=O)Cn2c(C)cc3nc4n(c(=O)c32)CCCCC4)cc1 | -27%
NC(=O)C1CCN(c2ncncc2-c2nc(-c3ccccc3)no2)CC1 | -21%
CC(=O)N1CCC(C2CCN(S(=O)(=O)c3cccc(Cl)c3)C2)CC1 (stereo unspecified) | -18%
O=S(=O)(c1ccc(F)cc1)N1CCCC(Cn2c(C3CC3)nc3cccnc32)C1 (stereo unspecified) | -17%
Clc1ccccc1C1Cn2cnc(-c3nc(-c4ccccn4)no3)c2CO1 (stereo unspecified) | 6.3µM*
CC(C)(Oc1nn(CCN2CCOCC2)c2ccccc12)C(=O)NCc1ccncc1 | i
CCCCCC(=O)Nc1nc2c(s1)C[C@@H]1[C@](C)(CO)[C@H](O)CC[C@@]1(C)[C@@H]2CC(=O)O | 21%
CCNC(=O)Cn1c(-c2cccs2)cc2ccccc21 | 10%
Cn1ccnc1CN1CCCC(CCc2ccccc2)C1 (stereo unspecified) | 11µM*
Cc1cccc(-n2c(-c3ccco3)nc3c(cnn3-c3ccc(F)cc3)c2=O)c1 | i
N#Cc1cccc(CN2CCc3nc(C(=O)Nc4cccc(C(F)(F)F)c4)oc3CC2)c1 | -50%
SMILES | Pf Dd2 growth
O=C(Nc1ccc2c(N3CCCC3)ncnc2c1)c1ccccc1Cl | 13µM*
COc1ccccc1C(=O)N1CC(Oc2ccc(-c3nc(-c4ccccc4)no3)cc2)C1 | 20%[5.79 µM]
c1cc(-c2cc(-c3ccncc3)c3cncn3c2)cc(N2CCOCC2)c1 | i
Cc1cccc(N2CCN(C(=O)C3CCCN(C(=O)c4cccnc4)CCC(=O)NCC3)CC2)c1 (stereo unspecified) | 6%
Cc1ccc(Sc2c(C)nn(C(=O)c3ccc(Br)cc3)c2C)cc1 | 27%
O=C(N1CCN(C/C=C/c2ccccc2)CC1)C12CNCC1CNC2 (stereo unspecified) | -22%
O=C(O)Cn1ccc2cc(OCCc3cccc(-c4ccc(F)cc4F)c3)cnc21 | i
CC(C)OC(=O)c1cccnc1SCC(=O)Nc1ccc(C(F)(F)F)cc1Cl | 3.2µM*
CC(=O)Nc1ccc(NC(=O)c2ccc3c(c2)N(Cc2cccc(Cl)c2)C(=O)c2ccccc2S3(=O)=O)cc1 | -25%
CC1CCCCN1C(=O)Cn1ncc2c3ccccc3n(Cc3ccccc3F)c2c1=O (stereo unspecified) | 13µM*
CN1CCCCCCN(C(=O)c2ccoc2)[C@H]2CCC[C@H]2C1=O | 3%
CCCOC(=O)c1c(NC(=O)c2nc3ncccn3n2)sc(C(N)=O)c1C | 3%
Cc1ccccc1-c1nnc(CN2CCN(c3cc(Cl)ccc3C)CC2)o1 | -10%
CC(C)C[C@@H]1N[C@H](C(=O)NC2CCCC2)Cc2cn(CC3CC3)c3cccc1c23 | -16%[44.1 µM]
CCc1ccc(NC(=O)N(Cc2ccc(C)cc2)Cc2cccn2-c2nnc(N3CCCC3=O)s2)cc1 | 13µM*
Cn1cnc([S+](=O)([O-])N2CCC(c3nnc4n3C(C(=O)O)CC4)CC2)c1 (stereo unspecified) | 24%
CCc1ccc(-n2c(=O)c3c4c(sc3n(CC(=O)c3ccc(Br)cc3)c2=O)CCC4)cc1 | -24%
